“And” between values parts separate entries of the source, which are not always exact repeats. Equal entries are not always repeated. This is part of a sample that, as a whole, favours compounds with a hit. Of some 83,000 tested, about 20% had one in any assay.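 Method: cells in 96-well plates; compound added at one concentration; 48 h incubation; percent growth measured; values under 10 scored active.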 The source made the active and inactive calls.

In the first assay the test system is CAKI-1 renal. The experiment in a line: NCI-60 one-dose screen, 48 h (100 = growth as untreated, 0 = no growth, -100 = all killed). The note with it: 10 µM. The method, then:
Growth inhibition of the CAKI-1 human tumor cell line is measured as a screen for anti-cancer activity. Cells are grown in 96 well plates and exposed to the test compound for 48 hours. Compounds are tested at a single concentration, which is 10^-5 M for most compounds. The reported endpoint is percent growth (GI% or GIPRCNT), where numbers from 0 - 100% represent growth inhibition, and numbers from -100% - 0 represent cell death. For example, a value of 40 represents 60% growth inhibition. A value of 0 means no net growth occurred over the course of the experiment. A value of -40 indicates 40% of cells at the beginning of the experiment died by the end of the experiment. A value of -100 means all cells are dead at the end of the experiment.
NCI-60 Human Tumor Cell Lines Screen was performed using the standard one-dose NCI protocol, which is described in more detail at https://dtp.cancer.gov/discovery_development/nci-60/default.htm.
Compounds with GIPRCNT values below 10 were considered active. Activity score was based on GIPRCNT using the following formula: […]
Score is 0 for GIPRCNT values of 100 or above, 50 for GIPRCNT values of 0, and 100 for GIPRCNT values of -100.
Turning to `COc1ccc(Cl)cc1C(=O)NCCc1ccc(S(=O)(=O)NC(=O)NC2CCCCC2)cc1`, the growth was 94.5% (inactive) and 94.3% (inactive).

Still in this assay, the particulars now being: 10 µM unless noted.
In the case of `Cn1c(=O)c2[nH]c(CCCCCCCCc3nc4ccccc4[nH]3)nc2n(C)c1=O`, the growth is 49.7% (inactive) and 57.9% (inactive).
For `CC(=O)Nc1ccc2cc3ccc(NC(C)=O)cc3nc2c1`, the growth is 45.9% (inactive) and 97.2% (inactive).
In the case of `CC1CCCC(=O)O1` (stereo not given), the growth was 95.7% (inactive) and 102% (inactive).
`Cc1nnc(NC/C=C/c2ccccc2)s1`: the growth was 112% (inactive).
As for `O=[N+]([O-])c1ccccc1/C=N\Nc1ccccc1`, the growth was 71.9% (inactive) and 60.8% (inactive).
Regarding `NC(=O)C1CC2C=CC1C2` (stereo not given), the growth was 76.1% (inactive) and 69.2% (inactive).
Take `O=[N+]([O-])c1ccc(N/N=C\c2cc(Br)ccc2O)nc1`: the growth is 0.337% (active) and 2.29% (active).
On the same count and under the same terms, the value for `OC(CSc1ccccc1)CN1CCN(c2cccc(Cl)c2)CC1` (stereo not given) was 92.2% (inactive) and 87.9% (inactive).
Consider `NC(=S)NN=C1CCC(C2CCCCC2)CC1` (stereo not given), for which the growth is 81.9% (inactive) and 96.2% (inactive).
For the molecule `CN(C)c1ccc(C(Cc2ccc3ccccc3n2)Cc2ccc3ccccc3n2)cc1`, the growth was 26.1% (inactive) and 74.9% (inactive).
On to `C=C1C(=O)O[C@H]2[C@H]1CC/C(COC(=O)NC1CCC(O)CC1)=C\CC[C@@]1(C)O[C@@H]21` (stereo not given in full), for which the growth was 70.3% (inactive) and 64% (inactive).
On the same count and under the same terms, to `Cn1cnc([N+](=O)[O-])c1Sc1ncnc2nc[nH]c12` belongs 49.2% (inactive) and 75.8% (inactive); to `CCC(=O)C(CC)c1cccc(OC)c1` (stereo not given), 94.4% (inactive); to `COc1ccc(/C(C#N)=C/c2ccccn2)cc1`, 101% (inactive) and 126% (inactive).
Take `CCc1c(CC(=O)O)c2cc(C)ccc2n1Cc1ccc(Cl)cc1`: the growth is 90% (inactive).
Still for that read-out and setting: the value for `CC(C)C(=O)Nc1ccc([N+](=O)[O-])c(C(F)(F)F)c1` was 69.2% (inactive) and 100% (inactive); that for `O=C(O)CN(CCN(CC(=O)O)CC(=O)O)CCN(CC(=O)O)CC(=O)O` was -7.19% (active) and 87% (inactive); that for `O=S(=O)(Nc1ccccc1)C1CCCCC1` was 86.5% (inactive) and 98.7% (inactive).
On the same count and under the same terms, the value for `CC(/C=N/N1C(=O)c2ccccc2C1=O)c1ccccc1` (stereo not given) was 83.6% (inactive); that for `CCC(O)c1ccccc1` (stereo not given) was -23.1% (active) and 97% (inactive).
On to `Nc1ccccc1SC1CC(=O)N(c2cccc3ccccc23)C1=O` (stereo not given), for which the growth is 79.7% (inactive).
In the case of `N=C1N=C(N)CS1`, the growth is 96.5% (inactive).
On the same count and under the same terms, to `CNC(=O)c1cccnc1` belongs 92.1% (inactive).
Consider `O=C(Nc1cccc(Cl)c1)c1cc2ccccc2cc1O`, for which the growth is 3.2% (active) and -1.64% (active).
The same measure, in the same setting: the value for `CC1(c2ccc3ccccc3c2)CCC(=O)O1` (stereo not given) was 100% (inactive); that for `Cc1cc(O)c(C(C)C)cc1N` was 107% (inactive) and 97.4% (inactive); that for `COC(=O)[C@H]1CCCN1C(=O)C1CCCN1C(=O)[C@@H](Cc1ccccc1)NC(=S)Nc1cc(C(F)(F)F)cc(C(F)(F)F)c1` (stereo not given in full) was 89.2% (inactive).
As for `COc1cc(C(=O)N/N=C/c2ccc(N(C)C)cc2)cc(OC)c1OC`, the growth was 68.3% (inactive).
Regarding `OCCN1CCN(CCO)CC1`, the growth was 104% (inactive) and 81.4% (inactive) and 120% (inactive).
For the molecule `CC(=O)C(/C=N/C(N)=O)=C(/C)O`, the growth is 97.9% (inactive).
Turning to `CCCCCCCCCCCCCCCc1cc(O)ccc1N`, the growth is 68.2% (inactive) and 1.52% (active).
In the case of `ClC/C=C/CSc1ncnc2nc[nH]c12`, the growth is 106% (inactive) and 111% (inactive).
On to `O=C(Nc1ccc(Br)cc1)c1cc(Br)ccc1O`, for which the growth was 5.39% (active) and 10.4% (inactive).
Consider `NC(=O)NO`, for which the growth is 83.9% (inactive) and 77.2% (inactive).
Same read-out and setting: the value for `O=C(O)c1cc(C(=O)O)cc([N+](=O)[O-])c1` was 96.2% (inactive); that for `Cc1n[nH]c(=O)n(/N=C\c2c[nH]c3ccccc23)c1=O` was 98.4% (inactive).
With `O=Nc1ccc(O)cc1`, the growth was 97.9% (inactive).
Turning to `CC(=O)c1ccccc1O`, the growth is 92.5% (inactive) and 99.4% (inactive) and 87.3% (inactive).

Still in this assay, the particulars now being: 100 µM.
In the case of `COc1ccc(Cl)cc1C(=O)NCCc1ccc(S(=O)(=O)NC(=O)NC2CCCCC2)cc1`, the growth was 56.7% (inactive).

For the origin of these results see PubChem BioAssay (NCI).
